Mtb FBA inh = inhibits M. tuberculosis FBA enzyme; P9WQA3; purified M. tuberculosis FBA, fluorescence read-out; inhibition, % at 1 µM; hit rate 2.3% among 360,000; in the data active = inhibition above about 27%
RecA intein inh = blocks M. tuberculosis RecA intein splicing | inhibition, % (no concentration beside the values) | cell-free RecA intein splicing, fluorescence | P9WHJ3 | hit rate 0.75% among 290,000; in the data active = inhibition above about 30%
Rv3671c protease = Rv3671c (M. tuberculosis) protease inhibition; P9WHR9; hit rate 0.048% among 320,000; inhibition, % at 5.96 µM;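 also: extracellular domain of Rv3671c used as enzyme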
Target sequence (P9WHR9 whole entry, looked up, the tested form may be a part): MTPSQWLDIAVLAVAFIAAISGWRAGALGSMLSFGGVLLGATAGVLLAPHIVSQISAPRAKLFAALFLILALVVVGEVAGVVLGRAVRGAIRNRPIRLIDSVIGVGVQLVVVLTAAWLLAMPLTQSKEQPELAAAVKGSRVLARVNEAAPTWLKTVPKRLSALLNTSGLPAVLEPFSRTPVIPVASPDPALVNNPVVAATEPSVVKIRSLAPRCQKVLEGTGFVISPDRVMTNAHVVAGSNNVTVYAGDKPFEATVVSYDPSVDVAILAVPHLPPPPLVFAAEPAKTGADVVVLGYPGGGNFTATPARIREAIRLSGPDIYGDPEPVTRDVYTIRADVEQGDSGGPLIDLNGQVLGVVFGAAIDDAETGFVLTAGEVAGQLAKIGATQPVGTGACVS
Mtb betalactam = beta-lactam sensitization of Mtb H37Rv | M. tuberculosis H37Rv growth with meropenem, percent inhibition | inhibition, % at 25 µM | hit rate 0.27% among 330,000 | AID 434955; call rule not given here;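 also: growth measured after seven days incubation then overnight dye step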
Mtb UGM inh = inhibitors of M. tuberculosis UDP-galactopyranose mutase; P9WIQ1; hit rate 0.06% among 320,000; inhibition, % at 10 µM; purified UGM, fluorescence polarization probe displacement; AID 504406; in the data active = inhibition above about 10%, passing the limit was not always enough
GDH-TPI counter-1 = inhibits GDH-TPI coupling enzymes, artifact for Mtb FBA screen; GDH-TPI coupled enzyme counterscreen, NADH absorbance; inhibition, % at 4.8 µM; hit rate 1.2% among 360,000; in the data active = inhibition above about 30%
GFP chromophore = counter-screen: blocks GFP chromophore formation | shares compounds with RecA intein inh | AID 434968 | cell-free GFP chromophore formation, fluorescence | EC50, µM | hit rate 83% among 2,100; call rule not given here
Rv3671c confirm = confirmation of M. tuberculosis Rv3671c protease inhibitors. shares compounds with Rv3671c protease. inhibition, % at 5.96 µM. hit rate 40% among 140. AID 2761
DNA intercalat = counter-screen: DNA intercalators. shares compounds with Mtb UGM inh. hit rate 60% among 35. AC50, µM. acridine orange-DNA binding, fluorescence polarization;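 active = fitted AC50 no greater than ten times the top concentration tested, cut at about 17 µM in these data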
Mtb FBA inh conf = confirmation of M. tuberculosis fructose-bisphosphate aldolase inhibitors; shares compounds with Mtb FBA inh; inhibition, % at 1 µM; purified M. tuberculosis FBA, fluorescence read-out; hit rate 78% among 5,600; AID 651616; in the data active = inhibition above about 27%
GDH-TPI counter-2 = counter-screen for M. tuberculosis FBA inhibitors: GDH-TPI coupled enzyme inhibition; shares compounds with Mtb FBA inh; GDH-TPI coupled enzyme counterscreen, fluorescence; inhibition, % at 1 µM; hit rate 81% among 5,600; AID 652141; in the data active = inhibition above about 10%
A number is an active result; i = inactive; ? = inconclusive; nt = no result given; + = active, no number. The list is not random: actives were taken first. Their share in the collection is about 4%. Rule as the data show it, unless noted: active = inhibition above about 38%; inactive = the rest.

SMILES	Mtb FBA inh	RecA intein inh	Rv3671c protease	Mtb betalactam	Mtb UGM inh	GDH-TPI counter-1	GFP chromophore	others
CC1C(=O)N(Cc2cn(CCC3OCCCO3)nn2)CCS(=O)(=O)N1Cc1ccc(-c2ccc(Cl)c(Cl)c2)cc1 (stereo unspecified)	i	nt	nt	nt	nt	i	nt
Cc1[nH][nH]c(=O)c1C(c1cc(Br)ccc1O)c1c(C)[nH][nH]c1=O	i	97	i	i	i	i	0.53
Cc1cccc(C(O)c2ncc(-c3ccc4ccccc4c3)[nH]2)c1C (stereo unspecified)	i	nt	nt	nt	nt	i	nt
CC(=O)c1cc(O)c2ccccc2c1O	i	70	i	i	i	i	6.9
O=C(Nc1nc(-c2ccccc2)cs1)c1ccccc1NS(=O)(=O)c1ccc(F)cc1	37	35	i	i	i	i	28	Mtb FBA inh conf=+;GDH-TPI counter-2=+
COc1ccc(/C=C(\CC(=O)O)c2nc3ccccc3o2)cc1	i	nt	i	i	i	i	nt
CC1=NN(c2ccc(C)cc2C)C(=O)C1C(c1ccccc1)C1C(=O)N(c2ccc(C)cc2C)N=C1C (stereo unspecified)	i	89.7	i	i	i	i	1.14
O=C1C(=O)c2ccccc2-c2ccccc21	i	53.5	i	i	i	i	6.94
CCCCNC1=CC(=O)C(NCCCC)=CC1=O	i	nt	nt	nt	nt	i	nt
COc1ccc(Br)cc1S(=O)(=O)N1CCCc2ccccc21	i	i	i	i	i	i	nt
N#C/C(=C\c1ccc(O)c([N+](=O)[O-])c1)c1nc2ccccc2s1	i	50.6	nt	nt	nt	i	22.6
O=C1c2[nH]nc(-c3ccccc3O)c2C(c2cccc(Cl)c2)N1Cc1ccco1 (stereo unspecified)	i	34	i	?	i	i	i
CCc1nc(C(N)=O)c2[nH]c(=O)n(-c3ccccc3F)c2n1	105	i	i	i	i	i	nt	Mtb FBA inh conf=91;GDH-TPI counter-2=74
Cc1ccc(S(=O)(=O)N2CC(=O)N3CCN(CCN)C3C2)cc1 (stereo unspecified)	i	nt	i	i	i	i	nt
CCC1(CC)Cc2ccccc2-c2nc(CN(C)C)[nH]c(=O)c21	i	i	i	i	i	i	nt
O=C(c1cc(-c2cccs2)nc2ccccc12)N1CCN(c2ccccc2)CC1	i	i	i	i	i	i	nt
CCCCOc1ccc(C(=O)NCC(=O)NCCOc2ccccc2OC)cc1	i	nt	i	i	i	i	nt
Cc1onc(-c2ccccc2)c1-c1nc2ccccc2c(=O)o1	i	32	49	i	i	i	2.3	Rv3671c confirm=62
O=C(NCCCN1CCOCC1)c1ccc(Cl)cc1Cl	i	i	i	i	i	i	nt
CCOC1=C2[C@H]([C@H]3C(=O)N(c4ccccc4)C(=O)[C@H]3C1)[C@@H](C(C)C)N(S(=O)(=O)c1ccc(C)cc1)[C@H]2c1ccccc1	i	nt	nt	nt	nt	nt	nt
O=C(CSc1nc2ccccc2nc1SCC(=O)N1CCOCC1)N1CCOCC1	i	32	i	i	i	i	i
Cc1cc(C)n2nc(SCC(=O)NC(=O)c3ccccc3Cl)nc2n1	i	nt	i	i	i	i	nt
O=c1cc(C2CCCCC2)[nH]c(=O)[nH]1	i	nt	nt	nt	nt	i	nt
CC1=CC(C)(C)N2C(=O)C(=Nc3ccc(O)cc3)c3cccc1c32	i	39	i	i	i	i	i
COc1cc(C(=O)Nc2cccc(-c3nc4ccccc4o3)c2C)cc(OC)c1OC	i	i	nt	nt	nt	i	nt
SMILES	Mtb FBA inh	RecA intein inh	Rv3671c protease	Mtb betalactam	Mtb UGM inh	GDH-TPI counter-1	GFP chromophore	others
CN(C)S(=O)(=O)c1cccc(NC(=O)COC(=O)c2cc3ccccc3oc2=O)c1	i	nt	i	i	i	i	nt
CCCC(c1nnnn1Cc1ccc(OC)cc1)N1CCN(c2ccccc2)CC1 (stereo unspecified)	i	i	nt	nt	nt	i	nt
CCn1cc(/C=C(\NC(=O)c2ccccc2Cl)C(=O)NCCN2CCOCC2)c2ccccc21	i	i	i	i	i	i	nt
COc1ccc2noc3c2c1C(=O)c1ccccc1-3	i	60	i	i	84	i	10	DNA intercalat=3.1
CNc1ccc2nc3ccccc3[n+](C)c2c1	i	45	107	i	i	i	17	Rv3671c confirm=82
O=C(N/N=C/c1cccnc1)c1ccccc1	i	i	i	i	i	i	nt
Cc1cc(C)cc(OC(=O)CS(=O)c2ccc(C(F)(F)F)cc2[N+](=O)[O-])c1 (stereo unspecified)	i	43	i	i	i	i	6.3
CS(=O)(=O)c1ccc(C(=O)OCc2nnc(-c3ccccc3)o2)cc1[N+](=O)[O-]	i	73	nt	nt	nt	i	14
COc1ccc(/C(O)=C2/C(=O)C(=O)N(Cc3cccnc3)C2c2ccncc2)cc1F (stereo unspecified)	i	nt	i	i	i	i	nt
COc1cc(C(=O)NCc2nnc(SCC(=O)Nc3cccc(C(F)(F)F)c3)o2)cc(OC)c1OC	i	i	i	i	i	i	nt
O=C(O)C1Nc2c(O)cc(Cl)c([N+](=O)[O-])c2C2C=CCC12 (stereo unspecified)	i	43	49	i	i	i	13	Rv3671c confirm=i
CCCCCC(=O)O[C@]1(C(C)=O)CC[C@H]2[C@@H]3CCC4=CC(=O)CC[C@]4(C)[C@H]3CC[C@@]21C	i	33	i	i	i	i	i
Oc1[nH]c2ccc(Br)cc2c1N=NC(=S)N1CCOCC1	i	47	i	i	i	i	i
Cc1c(C(=O)O)cccc1-n1c(C)cc(/C=N/Nc2ccc([N+](=O)[O-])cn2)c1C	i	i	i	i	i	i	nt
FC(F)(F)c1ccc2c(c1)N(CCCN1CCN(CCCl)CC1)c1ccccc1S2	i	63	i	i	i	i	17
Cc1nnc(N/N=C/c2ccccc2O)n1N	i	75	i	i	i	i	12
Cc1cc(C)cc(CC(Cc2nc3ccccc3[nH]2)c2nc3ccccc3[nH]2)c1 (stereo unspecified)	i	35.7	i	i	i	i	i
COc1ccc(-c2[nH]nc3c2C(c2ccoc2)C(C#N)=C(N)O3)cc1 (stereo unspecified)	i	87.2	i	i	i	i	4.66
NC(=O)C1CCN(C2=C(Cl)C(=O)c3ccccc3C2=O)CC1	i	43	i	i	i	i	0.54
c1ccc2c(-c3cn4ccccc4n3)c[nH]c2c1	nt	i	i	i	i	nt	nt
COc1ccc(CCNc2oc(COc3ccc(F)cc3)nc2C#N)cc1	i	nt	i	i	i	i	nt

Screens as filed in PubChem BioAssay.
